# Unmarked numbers belong to inactive results. Inconclusive results are not listed. Calls of active or inactive are those of the source. Calls follow the shape of the dose curve; as a rule, active = well fitted curve in the direction sought with a large enough effect; inconclusive = small, poorly fitted or top-dose-only effect, or another doubt; inactive = no such curve, though single readings can be large; an effect the other way counts as inactive or inconclusive.
# System: not listed separately
# Assay: Primary fluorescence-based thiol-reactive (MSTI) qHTS assay for identification of artifact compounds. (AID 1845221); also: nearly all actives have a fitted effect of over 65% in size; also: potency is read from the fitted curve at half-maximal effect;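 as to activity change, negative = thiol reactive: thiol-reactive compounds lower the probe fluorescence signal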
# Details: MSTI thiol-reactivity probe, 1 h; series mostly up to 53.8 µM; activity change, negative = thiol reactive: at the top concentration
# Method in brief: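 Thiol-reactive compounds detected by quenching of 4 uM MSTI fluorescence (525/598 nm) after 1 h room-temperature dark incubation in PBS pH 7.4, 2% DMSO. qHTS titration; percent inhibition Hill-fitted against Acetyl-MSTI/MSTI controls.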
Structure (SMILES),Potency,"activity change, negative = thiol reactive"
CC(C#N)C(C)O[C@@H]1O[C@H](CO)[C@@H](O)[C@H](O)[C@H]1O (some centres undefined),26.7 µM (active),
C=C(C)[C@@H]1CC[C@](C)(O)[C@@H](OC(=O)c2ccccc2)C1,,5.96%
CC(=O)N1CCN(NC(=O)c2ccc(F)cc2)CC1,,-14%
CCC(C)(O)C(O)C(=O)OCc1ccc(O[C@@H]2O[C@H](CO)[C@@H](O)[C@H](O)[C@H]2O)cc1 (some centres undefined),,-0.421% [at 25.6 µM]
CC1=C(C)C(=O)OC(C(C)(O)C2CCC3C4CC=C5CC(OC6OC(COC7OC(CO)C(O)C(O)C7O)C(O)C(O)C6O)CC(O)C5(C)C4CCC32C)C1 (centres undefined),,161% [at 25.6 µM]
COc1ccc(C(O[C@@H]2O[C@H](CO)[C@@H](O)[C@H](O)[C@H]2O)C(CO)Oc2ccc(/C=C/CO)cc2OC)cc1O (some centres undefined),5.19 µM (active),

# System: Nanoluciferase (engineered Oplophorus gracilirostris luciferase)
# Assay: Primary Nanoluciferase (NLuc) qHTS assay for identification of artifact compounds. (AID 1845222);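 also: 0% = DMSO and -100% = no enzyme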
# Details: NLuc-conditioned medium, Nano-Glo luminescence, 5 min; series mostly up to 54.1 µM; activity, negative = inhibition: at the top concentration
# Method in brief: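 Diluted conditioned medium from NLuc-expressing S16 cells treated with compounds for 15 min at room temperature, then Nano-Glo substrate added; luminescence read after 5 min. Percent inhibition versus no-enzyme and DMSO controls fitted to 4-parameter Hill equation.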
row,Structure (SMILES),"activity, negative = inhibition"
1,CN(NC(=O)CC(=O)NN(C)C(=S)c1ccccc1)C(=S)c1ccccc1,-4.43%
2,CC(=O)N(O)CCCCCN1C(=O)CCC1=O,0%
3,CCOC(=O)c1c(C)nn(-c2cccc([N+](=O)[O-])c2)c1C,0.234%
4,CC(/C=C/C1(O)C2(C)COC1(C)CC(=O)C2)O[C@@H]1O[C@H](CO)[C@@H](O)[C@H](O)[C@H]1O (some centres undefined),2.91% [at 25.7 µM]
5,O=C(/C=C/c1ccc(O)cc1)O[C@H]1[C@@H]2C=CO[C@@H](O[C@@H]3O[C@H](CO)[C@@H](O)[C@H](O)[C@H]3O)[C@@H]2[C@@]2(CO)O[C@@H]12,-3% [at 25.7 µM]
6,CC(C#N)C(C)O[C@@H]1O[C@H](CO)[C@@H](O)[C@H](O)[C@H]1O (some centres undefined),4.4%
7,CC1(C)CCC[C@@]2(C)[C@H]1[C@H](O)C=C1COC(=O)[C@@]12O,-0.0914%
8,CNC(=O)c1ccc(Nc2ncc(C(F)(F)F)c(NCc3nccnc3N(C)S(C)(=O)=O)n2)cc1,2.82%
9,COc1cc(COC2OC(CO)C(O)C(O)C2O)cc(OC)c1O (centres undefined),3.82%
10,C[C@H]1[C@H](C)CC[C@]2(C(=O)O[C@@H]3O[C@H](CO)[C@@H](O)[C@H](O)[C@H]3O)CC[C@]3(C(=O)O)C(=CCC4[C@@]5(C)CC[C@H](O[C@@H]6O[C@H](CO)[C@@H](O)[C@H](O)[C@H]6O)C(C)(C)C5CC[C@]43C)[C@H]12 (some centres undefined),-1.27% [at 11.6 µM]
11,COC(=O)C12C(=O)C(C)=C(O)C1(C)C(C)=CC1C34CCC(OC3=O)C(C)(C)C4CCC12C (centres undefined),1.71% [at 25.7 µM]
12,O=c1c2ccccc2nc2n1CCC2O (centres undefined),-0.194% [at 86.2 µM]
13,CC(=O)NC(CCC(=O)O)C(=O)NCCc1ccc(O)cc1 (centres undefined),4.32%
14,C=C(C)[C@@H]1CC[C@](C)(O)[C@@H](OC(=O)c2ccccc2)C1,-1.52%
15,CC(=O)N1CCN(NC(=O)c2ccc(F)cc2)CC1,3.97%
16,COC(=O)CC1(O)C(=O)Nc2ccccc21 (centres undefined),2.27%
17,CCCn1cnc2c(NCc3ccccc3)nc(N[C@H](CC)CO)nc21,1.16%
18,COc1cc2c(cc1O)C1(Cc3ccc4c(c3C1=O)OCO4)N(C)CC2 (centres undefined),-5.6%
19,C=C1CCC2[C@@](C)(C=O)CCC[C@]2(C)[C@H]1CC/C(C)=C/CO (some centres undefined),-2.3%

row,Structure (SMILES),"activity, negative = inhibition"
1,C/C=C(\C)C(=O)OC[C@H]1O[C@H](O[C@H]2O[C@H](CO)[C@@H](OC(=O)/C(C)=C/C)[C@H](O)[C@H]2O[C@@H]2O[C@H](CO)[C@@H](O)[C@H](O)[C@H]2O)[C@H](O[C@@H]2O[C@H](CO)[C@@H](O)[C@H](O)[C@H]2O)[C@@H](O)[C@@H]1O,0% [at 11.6 µM]
2,C/C=C(\C)C(=O)O[C@@H]1CC2[C@@H](CC=C3C[C@@H](O[C@H]4C[C@H](OC)[C@H](O[C@H]5C[C@H](OC)[C@H](O[C@H]6C[C@H](OC)[C@H](O[C@H]7C[C@@H](OC)[C@H](O[C@@H]8O[C@H](CO)[C@@H](O)[C@H](O)[C@H]8O)[C@@H](C)O7)[C@@H](C)O6)[C@@H](C)O5)[C@@H](C)O4)CC[C@@]32C)[C@@]2(O)CC[C@H](C(C)=O)[C@@]12C (some centres undefined),4.8% [at 11.6 µM]
3,CC1CCC2C(C(=O)O)=CC3CC(C)(C)CC132 (centres undefined),-4.64%
4,COc1ccc(/C=C/C(=O)O[C@@H]2[C@@H](O)[C@H](C)O[C@@H](OC3C4C=COC(O[C@@H]5O[C@H](CO)[C@@H](O)[C@H](O)[C@H]5O)C4C4(CO)OC34)[C@@H]2O)cc1OC (some centres undefined),3.23% [at 25.7 µM]
5,CCC(C)C(=O)O[C@@H]1[C@@H](O)[C@@H](O[C@H]2O[C@H](CO)[C@@H](O)[C@H](O)[C@H]2O)O[C@H](CO)[C@H]1O (some centres undefined),2.66% [at 25.7 µM]
6,C=C1C(=O)OC2CC(C)=C(C(C)CCCO[C@@H]3O[C@H](CO)[C@@H](O)[C@H](O)[C@H]3O)C(O)C12 (some centres undefined),0% [at 25.7 µM]
7,CCC(C)(O)C(O)C(=O)OCc1ccc(O[C@@H]2O[C@H](CO)[C@@H](O)[C@H](O)[C@H]2O)cc1 (some centres undefined),2.2% [at 25.7 µM]
8,C/C=C(\C)C(=O)O[C@@H](C)[C@H]1CC[C@]2(O)C3CCC4C[C@@H](OC5CC(OC)C(OC6CC(OC)C(OC7CC(OC)C(OC8OC(C)C(OC9OC(CO)C(O)C(O)C9O)C(OC)C8O)C(C)O7)C(C)O6)C(C)O5)CC[C@]4(C)C3[C@H](O)[C@@H](O)[C@]12C (some centres undefined),0.355% [at 11.6 µM]
9,CC1CCC(=O)CC(O)C(O)CC(=O)O1 (centres undefined),2.89%
10,CC1=C(C)C(=O)OC(C(C)(O)C2CCC3C4CC=C5CC(OC6OC(COC7OC(CO)C(O)C(O)C7O)C(O)C(O)C6O)CC(O)C5(C)C4CCC32C)C1 (centres undefined),1.87% [at 25.7 µM]
11,COc1ccc(C(O[C@@H]2O[C@H](CO)[C@@H](O)[C@H](O)[C@H]2O)C(CO)Oc2ccc(/C=C/CO)cc2OC)cc1O (some centres undefined),-0.745% [at 25.7 µM]
12,CO[C@@H](Cc1ccc(OCCc2nc(-c3ccccc3)oc2C)c2ccsc12)C(=O)O,-2.12%
13,CC(=O)c1c(C)cc(O)cc1O[C@@H]1O[C@H](CO)[C@@H](O)[C@H](O)[C@H]1O,1.82%
14,CC1[C@@H](O)[C@@H](O)C2[C@]3(C)C(C[C@H]4OC(=O)[C@H](O)[C@]1(O)[C@@]24C)C(C)(O)C[C@H](O)[C@H]3O (some centres undefined),1.75% [at 25.7 µM]
15,COc1ccc2c(c1)OC[C@]1(O)c3cc4c(cc3O[C@H]21)OCO4,-4.15%
16,COC(=O)C1=CO[C@@H](O[C@@H]2O[C@H](CO)[C@@H](O)[C@H](O)[C@H]2O)[C@@H]2[C@@H](C(=O)OC)[C@@H](O)C(O)[C@H]12 (some centres undefined),-0.903% [at 25.7 µM]
17,CC(=O)O[C@H]1[C@H](Oc2ccccc2COC(=O)C2(O)C=CCCC2=O)O[C@H](CO)[C@@H](O)[C@@H]1O (some centres undefined),1.35% [at 25.7 µM]
18,CCOc1ccc(C(Nc2ccccn2)c2ccc3ccc(C)nc3c2O)cc1C (centres undefined),-2.69%
19,COc1ccc(C2=CC(=O)OC2Cc2ccc(O)cc2)c(O)c1 (centres undefined),-4.16%
